High-throughput results (PubChem BioAssay)
Most compounds without a hit are left out; they make up all but 3.6% or so of the library.
VDR inh = vitamin D3 receptor (human) inhibition; AID 504847; Potency, µM, for the others: max response, negative = inhibition, hits mostly inhibitors; VDR-SRC2-3 peptide fluorescence polarization, 2 h; 0.93% of 400,000 active; P11473; further: potency means the concentration at half of the fitted maximal effect; on the % scale 0 is the no-effect control and ±100 the full control effect
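Fluorescence polarization assay measuring small-molecule disruption of VDR binding to the coregulator peptide SRC2-3. Compounds were pin-transferred (23 nl) into the reagent mix and incubated 2 h at room temperature before reading.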
Rango-impB inh = inhibitors of Rango-importin beta complex formation | Q14974 | 0.031% of 340,000 active | Rango CFP/YFP FRET sensor + importin beta, 45 min | AID 540263 | Potency, µM (series often up to 92.2 µM), without a hit: top-dose inhibition of complex formation; calls by dose curve;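 further: potency means the concentration at half of the fitted maximal effect; 0% = DMSO wells and 100% = buffer wells lacking importin beta; nearly all actives have a fitted effect of over 15% in size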
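FRET biosensor (snurportin 1 IBB flanked by EYFP and cerulean), 50 nM, with compound 5 min, then 0.125 microM importin beta in PBS, 1 mM DTT, 0.02% Tween-20, 0.1% BSA. CFP/YFP ratio read after 45 min at room temperature; pre-read flags interference.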
PI5P4Ka inh = blocks human PI5P4K alpha kinase activity | PI5P4Kalpha enzyme, ADP-Glo luminescence, 60 min; active compounds read low | max response, % | 1.2% of 330,000 active | AID 652105; active means max response of -50% or lower; inconclusive means between -30% and -50%; inactive means -30% or higher; further: value at the top dose of about 77 µM; on the % scale 0 is the no-effect control and ±100 the full control effect
Target sequence (P48426 whole entry, looked up): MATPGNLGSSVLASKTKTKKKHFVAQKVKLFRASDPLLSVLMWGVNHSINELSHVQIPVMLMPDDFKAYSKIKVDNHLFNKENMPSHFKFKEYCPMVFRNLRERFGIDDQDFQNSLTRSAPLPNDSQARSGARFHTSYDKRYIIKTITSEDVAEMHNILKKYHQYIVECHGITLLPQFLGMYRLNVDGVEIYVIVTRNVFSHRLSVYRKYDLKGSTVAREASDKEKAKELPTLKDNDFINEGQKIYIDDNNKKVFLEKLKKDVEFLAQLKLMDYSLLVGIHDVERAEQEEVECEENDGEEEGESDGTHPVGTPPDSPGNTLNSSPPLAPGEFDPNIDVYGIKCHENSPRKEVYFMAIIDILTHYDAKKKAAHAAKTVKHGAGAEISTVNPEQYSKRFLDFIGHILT
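Controls without substrate or without enzyme flank wells where PI5P4Kalpha converts substrate using 5 microM ATP (final). Incubation lasts 60 minutes at room temperature; ADP formed is read by ADP-Glo luminescence.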
KAT2A inh = GCN5L2 (KAT2A) acetyltransferase inhibition | Q92830 | GCN5L2 HAT assay, ThioGlo1 CoA-SH fluorescence | Potency, µM (titrated, usually from 58.9 µM), without a hit: at the top dose activity change, negative = inhibition, most hits filed as inhibitors | 0.21% of 390,000 active | AID 504327; further: potency means the concentration at half of the fitted maximal effect; on the % scale 0 is the no-effect control and ±100 the full control effect
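GCN5L2 (20 nM) in 50mM HEPES pH 7.5, 0.1mM EDTA, 0.01% Tween-20 preincubated 15 min with compounds at room temperature. Reaction started with H3(1-25) 75uM, acetyl-CoA 70uM, ThioGlo1 50uM; CoA-thiol fluorescence (Ex340/Em540) read at 0 and 20 min.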
PLK1 PBD inh = PLK1 (human) polo-box domain binding inhibition; P53350; Plk1 PBD binding of FITC phosphopeptide, fluorescence polarization; Potency, µM, without a hit: max response, negative = inhibition, usual class: inhibitors; 2.8% of 360,000 active; AID 720504; further: potency means the concentration at half of the fitted maximal effect; series mostly up to about 57 µM; on the % scale 0 is the no-effect control and ±100 the full control effect; nearly all actives have a fitted effect of over 65% in size
Rango release inh = prevents RanGTP from dissociating the Rango-importin beta complex; AID 540253; O95149+P62826; Biochemical FRET Rango-importin beta, RanGTP-induced dissociation; 0.071% of 340,000 active; Potency, µM (top dose mostly 46.1 µM), inactives show top-dose activity change, negative = inhibition; calls by dose curve; further: potency means the concentration at half of the fitted maximal effect; % of control where 0% means no effect; nearly all actives have a fitted effect of over 45% in size
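Two FRET readings bracket the reaction: one 5 min after compound meets Rango–importin beta, another 45 min after RanGTP-RCC1 (0.6 uM Ran, 0.2 uM RCC1, 2 mM GTP) is added. Only the second defines inhibition.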
The depositor's hits bear a star; ? = inconclusive; . = no result shown; ! = a repeat was not active. Unless noted, the call rests on the fitted dose curve; in most records, active means well fitted curve in the direction sought with a large enough effect; inconclusive means small, poorly fitted or top-dose-only effect, or another doubt; inactive means no such curve, though single readings can be large; an effect the other way counts as inactive or inconclusive.

SMILES	VDR inh	Rango-impB inh	PI5P4Ka inh	KAT2A inh	PLK1 PBD inh	Rango release inh
CN1CC=C2C(C#N)=C(N)C(C#N)(C#N)[C@H](c3ccoc3)[C@H]2C1	?	?	-11	?	15µM*	?
Cc1ccc(NC(=O)Cn2c(=O)n(Cc3ccccc3)c(=O)c3sc4ccccc4c32)cc1	6%	.	.	-4%	.	.
CCC(C)CCCCCCCCCCC(=O)O (stereo unspecified)	?	?	62	.	21µM*	2%
COc1ccc(-c2cc(CNS(=O)(=O)c3ccc(NC(C)=O)cc3)on2)cc1	-21%	-1%	0	-4%	8%	-19%
Cc1ccc(C2C=C(c3ccccc3)Nc3ncnn32)cc1 (stereo unspecified)	?	?	-16	.	30µM*	?
Cc1ccc(S(=O)(=O)c2c(O)cc(C)c(NS(=O)(=O)c3ccc(Br)cc3)c2C)cc1	12%	.	.	-10%	.	.
Cc1ccccc1OCC(=O)NCC(=O)OCC(=O)c1ccc(Br)cc1	1%	.	.	.	.	.
C=CCNc1ncnc2c1cnn2-c1ccc(Cl)cc1	?	3%	-7	1%	21µM*	11%
CCOC(=O)C1C(=O)N(C(=O)c2ccc(OC)cc2)CC1c1ccccc1 (stereo unspecified)	-13%	5%	.	-9%	-6%	-9%
CN(C)c1ccc(NC(=O)CSc2nnc(-c3ccco3)c(-c3ccco3)n2)cc1	6%	1%	-15	-9%	-17%	-2%
COc1cc(Cl)c(C)cc1NC(=S)NN	5%	-2%	-13	-26%	27µM*	0%
Cc1cccc(CC2C(=O)Nc3ccccc32)c1 (stereo unspecified)	6%	.	.	-5%	.	.
C#C[C@]1(OC(C)=O)CC[C@H]2[C@@H]3CCC4=CC(=O)CC[C@@H]4[C@H]3CC[C@@]21C	?	.	.	-6%	.	.
CC1(c2ccccc2)CC(C)(C)N2C(=O)/C(=C3\SC(=S)NC3=O)c3cccc1c32 (stereo unspecified)	-1%	-1%	-25	-2%	24µM*	-1%
CC1(C)CC(=O)C(C(C2=C(O)CC(C)(C)CC2=O)c2cccs2)C(=O)C1 (stereo unspecified)	50µM*	2%	?	1%	4.7µM*	-8%
COc1cccc(-n2c(C)nc3c(cnn3-c3ccc(Cl)cc3)c2=O)c1	-4%	1%	-13	-2%	21µM*	-2%
O=C(COc1cc2oc(=O)cc(-c3ccccc3)c2cc1Cl)NC(Cc1c[nH]c2ccc(O)cc12)C(=O)O (stereo unspecified)	-23%	?	-1	-22%	-6%	-2%
CCOC(=O)c1cc(-c2ccc(F)cc2)n(CCC(=O)NC2CCC(C)CC2)c1C (stereo unspecified)	-5%	.	.	-2%	.	.
O=C(/C=C/c1ccco1)NCC(=O)N/N=C/c1ccc([N+](=O)[O-])cc1	?	1%	-60*	-22%	11µM*	25%
Oc1c(Br)cc(C2N=C(c3ccccc3)NO2)cc1Br (stereo unspecified)	-7%	-4%	-56*	-4%	12µM*	13%
COc1cc(/C=C2\C(=O)NN(c3ccc(C)cc3)C2=O)cc([N+](=O)[O-])c1O	?	-1%	-54*	-9%	?	18%
O=[N+]([O-])c1ccc(Oc2ccc(S(=O)(=O)Nc3ccccc3)cc2)cc1	-8%	-3%	1	-11%	-2%	-9%
COC(=O)Nc1sc2c(c1C(N)=O)CCCCCC2	?	6%	?	-9%	13µM*	-11%
O=C(Nn1c(-c2ccc(Br)cc2)nc2ccccc2c1=O)c1cccnc1	-23%	-4%	-56*	-12%	?	-12%
O=C(Cc1ccc(NC(=O)N2CCCCc3ccccc32)cc1)NCc1ccccc1Br	0%	.	.	-11%	.	.
SMILES	VDR inh	Rango-impB inh	PI5P4Ka inh	KAT2A inh	PLK1 PBD inh	Rango release inh
COCCn1c(SCc2ccc(Cl)cc2)nc2c1c(=O)[nH]c(=O)n2C	-1%	1%	9	.	-1%	8%
COc1ccc(CNC(=O)CSc2ncc3c(n2)-c2ccc(Cl)cc2N(Cc2ccc(F)cc2)S3(=O)=O)cc1OC	13%	.	.	-8%	.	.
COc1ccc(-c2nc3ccc(NC(=O)CO)cc3c(=O)n2Cc2cccc(Cl)c2)cc1COc1ccc(NC(C)=O)cc1	-15%	.	.	.	.	.
Cc1ccc2c(Cl)cc(Cl)c(OCC(=O)N3CCCC3)c2n1	-25%	?	-4	-1%	27µM*	-9%
Fc1ccc(/C=N/Nc2nccnc2Cl)cc1	-2%	2%	-6	-12%	4%	10%
COc1ccccc1CNC(=O)CCC(=O)N1CC2CCCN2c2ccccc21 (stereo unspecified)	16%	.	.	-6%	.	.
CSc1nnc2c3c4c(sc3nc(-n3nc(C)cc3C)n12)COC(C)(C)C4	?	-1%	?	-10%	3.4µM*	-10%
CC(C)CC(=O)NC(=S)Nc1ccc(S(=O)(=O)N2CCCC2)cc1	-19%	-1%	3	16%	24µM*	-7%
O=C1NN(c2ccccc2)C(=O)/C1=C\c1ccccc1	?	3%	-1	-11%	8.4µM*	2%
Cc1cccc(S(=O)(=O)C(C#N)c2nc3ccccc3nc2N2CCCC2)c1 (stereo unspecified)	4%	?	-17	-1%	30µM*!	?
Nc1c(C(=O)O)sc2nc(-c3ccc(F)cc3)cc(-c3ccccc3)c12	-29%	?	-14	-11%	30µM*	-21%
Cc1ccc(C)c(CN2C(=O)c3ccccc3S(=O)c3ccc(C(=O)N4CCN(c5cccc(Cl)c5)CC4)cc32)c1 (stereo unspecified)	-10%	.	.	-4%	.	.
CC(C)C(N)C(=O)O (stereo unspecified)	5%	.	.	-8%	.	.
CC(=O)c1ccccc1OC(=O)COc1ccc([N+](=O)[O-])cc1	?	5%	1	-24%	21µM*	0%
Cc1cc(C)cc(-c2cc3c(c(-c4c(O)c(-c5cc(C)cc(C)c5)cc5c4CCCC5)c2O)CCCC3)c1	10%	.	.	.	.	.
CC1CCN(C(=O)C(C)NCc2ccc(F)cc2)CC1 (stereo unspecified)	?	6%	-8	-3%	17µM*	12%
COc1ccccc1NC(=O)CSc1n[nH]c(-c2ccco2)n1	?	-2%	1	.	27µM*	10%
Cc1c(C(=O)Nc2ccc3c4c(cccc24)CC3)cccc1[N+](=O)[O-]	3%	-4%	1	-3%	27µM*	-15%
CCCCN(CC)C(=O)c1nn(C)c2c1CSc1ccccc1-2	3%	.	.	-18%	.	.
CCCOc1ccc(C(=O)NNC(=S)NC(=O)c2cccs2)cc1	-21%	3%	-11	-9%	30µM*	2%
CC(C)(C)C(=O)Nc1sc2c(c1C(=O)Nc1ccccn1)CCCC2	-25%	-1%	5	-3%	27µM*	-3%
C/C(N)=C(/C#N)C(=O)CSc1nnc(Nc2cccc(C)c2)s1	-16%	7%	-50*	-10%	-9%	-9%
C=CCn1c(NC(=O)c2ccccc2Cl)c(C#N)c2nc3ccccc3nc21	35µM*	?	.	1%	-29%	?
